Jurkat NFkB inh: lowers PMA/ionomycin-induced NF-kB signal in Jurkat cells; AID 435003; inhibition, % at 4 µM; hit rate 0.53% among 330,000; PMA/ionomycin-induced NF-kB luciferase reporter, luminescence; in the data active means inhibition above about 50%
Beta apoptosis: beta cell apoptosis inhibition. INS-1E cytokine-induced death, ATP luminescence, 48 h; percent of positive-control rescue, neutral wells zero. hit rate 0.8% among 300,000. protection from apoptosis, % (concentration not given with the values);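 active means Every replicate reaches about 75%, or at least half do and their mean reaches it too, limit read from the data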;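 further: 0% = cytokine-treated negative control wells and 100% = positive control rescue; higher means more ATP so stronger rescue from cytokine killing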
Bfl-1 A1 inh: inhibitors of the anti-apoptotic protein A1, read as caspase activation | MEF A1-2A-BIM cells, Caspase-Glo 3/7 luminescence, 3 h; percent of clofoctol response, vehicle zero | caspase activation, % (test concentration not listed) | hit rate 0.066% among 330,000 | AID 2462;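 active means over half of replicate activation scores above 10%, or exactly half above 10 with the replicate mean above 10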
Mdm2-MdmX inh: inhibitors of human Mdm2/MdmX interaction; AID 485346; hit rate 3% among 330,000; inhibition, % at 8 µM; SaOS-2 split-luciferase Mdm2/MdmX complementation, luminescence; O15151+Q00987;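 active means inhibition of at least 50% at 8 µM in the primary screen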
NTR1 agonist: agonists of human neurotensin receptor NTR1; NTR1-U2OS beta-arrestin-GFP spot imaging, agonist mode; P30989; hit rate 0.17% among 330,000; activation, % at 20 µM;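 active means activation at or above 40% of the spot to cytoplasm intensity ratio, with at least 20 cells analyzed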;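 further: 0% = DMSO without peptide and 100% = 100 nM NTR1 peptide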
Target sequence (P30989 whole entry, looked up): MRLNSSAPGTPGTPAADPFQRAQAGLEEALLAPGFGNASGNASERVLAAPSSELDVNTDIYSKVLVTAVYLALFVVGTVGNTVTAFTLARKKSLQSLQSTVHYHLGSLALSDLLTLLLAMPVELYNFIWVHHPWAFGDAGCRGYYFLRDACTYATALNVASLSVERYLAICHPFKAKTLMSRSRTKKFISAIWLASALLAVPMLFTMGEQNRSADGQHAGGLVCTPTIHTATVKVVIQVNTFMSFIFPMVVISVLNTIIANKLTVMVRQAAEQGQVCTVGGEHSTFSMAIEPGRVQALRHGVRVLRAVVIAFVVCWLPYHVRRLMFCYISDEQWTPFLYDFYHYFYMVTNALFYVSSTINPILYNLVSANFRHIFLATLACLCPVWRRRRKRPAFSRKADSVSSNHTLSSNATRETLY
697 NFkB inh: inhibitors of the PMA/ionomycin-induced NF-kB reporter in 697 B cells; 697 B-cell NF-kB luciferase reporter, 16 h; inhibition, % at 4 µM; hit rate 0.33% among 330,000; in the data active means inhibition above about 35%
Mdm2 MdmX conf: human Mdm2/MdmX binding inhibition, confirmed; shares compounds with Mdm2-MdmX inh; luminescent assay; inhibition, % at 8 µM; hit rate 55% among 10,000; in the data active means inhibition above about 40%
FLuc counter: full-length luciferase inhibition in Mdm2/MdmX counter-screen; shares compounds with Mdm2-MdmX inh; SaOS-2 full-length luciferase counterscreen, luminescence; inhibition, % at 8 µM; hit rate 77% among 6,200; AID 504607;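 active means mean inhibition at 8 µM reaching about 37%, which flags the compound as non-specific, limit read from the data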;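 further: p53-null SaOS-2 cells with luciferase driven by a doxycycline-inducible promoter; compound on cells about two nights before reading with doxycycline added after day one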
Active calls of the source: *; . = no result given. In the library only some 3.8% were active in any assay of this set; here they are far more common.

SMILES	Jurkat NFkB inh	Beta apoptosis	Bfl-1 A1 inh	Mdm2-MdmX inh	NTR1 agonist	697 NFkB inh	Mdm2 MdmX conf	FLuc counter
COc1ccc(C)cc1NC(=O)c1ccccc1NS(=O)(=O)c1ccc(Cl)s1	10	36	0	89*	13	-23	79*	32
CNC(=O)c1ccc(S(=O)(=O)c2ccc(Cl)cc2)c(NC(C)=O)c1	1	.	0	10	1	7	.	.
Cc1ccc2occ(/C=N/NC(=O)c3ccccc3O)c(=O)c2c1	16	42	0	81*	2	-19	66*	46*
CSc1nc(Cl)c(Cc2ccc(OC(C)C)cc2)c(N(C)C)n1	11	11	0	-1	6	-38	.	.
O=C(Nc1cccc(Cl)c1)Nc1ccc(Br)cc1F	-39	.	0	82*	17	-33	80*	55*
Cc1ccc2nc(NC(=O)C3CCN(S(=O)(=O)c4cccc5nsnc45)CC3)sc2c1	-2	-3	-1	55*	2	-27	18	.
COc1ccc2c(c1)C(=O)N(c1ccccc1OC)C(=O)C2(C)C	2	2	0	20	0	18	.	.
Cc1ccc2nc(-c3ccccn3)c(Nc3ccccc3C)n2c1	-9	101*	1	86*	6	-8	75*	36
O=C(NC1(Cc2ccccc2)CCN(CCCc2ccccc2)C1=O)c1ccccc1 (centres undefined)	10	111*	1	64*	4	2	54*	40*
Cc1[nH]c2ccccc2c1C(=O)COC(=O)c1ccc2c(=O)n3c(nc2c1)CCC3	-18	0	-1	59*	4	-72	33	.
COc1ccc(CNC(=O)C(=O)NCCC2CCCCN2S(=O)(=O)c2ccc(C)cc2)cc1 (centres undefined)	11	2	-1	-4	2	7	.	.
CCN1CCN(CCNC(=O)C2CCCN(Cc3nc(-c4cccc(Cl)c4)oc3C)C2)CC1 (centres undefined)	9	6	-1	63*	-3	-18	32	.
Cc1nn(CC(=O)NCCCN2CCC(Cc3ccccc3)CC2)c(=O)c2cc(-c3ccccc3)nn12	12	5	2	96*	5	-2	69*	41*
C(=N\Nc1nc(-c2ccccc2)cs1)/c1ccncc1	-65	.	1	-57	8	-50	.	.
O=[N+]([O-])c1nn(-c2ccc3c(c2)OCCO3)n(O)c1=Nc1ccc(Cl)cc1	39	-6	0	86*	4	10	92*	51*
CCOc1cc(-c2cc(-c3ccc(N)cc3)nc(N)c2C#N)ccc1O	-11	0	-3	51*	9	26	26	124*
Cc1ccc(CN2CC(C(=O)Nc3ccncc3)CC2=O)cc1 (centres undefined)	0	-9	0	1	1	-8	.	.
O=C1NC(Cc2ccc(O)cc2)c2nc3ccccc3c(=O)n2-c2ccccc21 (centres undefined)	4	-10	1	-8	0	-6	.	.
CCn1c(=O)cc(SCC(=O)N2CCN(c3ccccc3F)CC2)c2ccccc21	3	-2	-1	56*	0	-18	44*	86*
COc1ccc(CCNC(=S)Nc2cccc3ccccc23)cc1	-2	9	0	64*	1	-8	33	.
O=C(Cc1n[nH]c(=O)[nH]c1=O)N/N=C/c1c(O)ccc2ccccc12	6	-4	0	-7	0	18	.	.

Compound activity as filed in PubChem BioAssay.
